What follows are sequences tested against T1, GST-Ap-NF-kB RHD (Exaiptasia pallida (Aiptasia), UniProt A0A913YAJ5 2-422) (assay: protein-binding microarray (PBM); PBM: ~300 nM protein, 6 mM HEPES pH 7.8, 80 mM KCl, 0.5 mM EDTA, 0.5 mM EGTA, 6% glycerol, 35 ng/ul poly-dIdC, 1% milk, 1 h, room temperature; Ap Aiptasia and Nv Nematostella (sea anemones) / Co Capsaspora / Aq Amphimedon (sponge) / Dm Drosophila / Hu human; RHD is the Rel homology domain; high values mean tight binding). Conditions: dsDNA, one strand shown.
T1 sequence: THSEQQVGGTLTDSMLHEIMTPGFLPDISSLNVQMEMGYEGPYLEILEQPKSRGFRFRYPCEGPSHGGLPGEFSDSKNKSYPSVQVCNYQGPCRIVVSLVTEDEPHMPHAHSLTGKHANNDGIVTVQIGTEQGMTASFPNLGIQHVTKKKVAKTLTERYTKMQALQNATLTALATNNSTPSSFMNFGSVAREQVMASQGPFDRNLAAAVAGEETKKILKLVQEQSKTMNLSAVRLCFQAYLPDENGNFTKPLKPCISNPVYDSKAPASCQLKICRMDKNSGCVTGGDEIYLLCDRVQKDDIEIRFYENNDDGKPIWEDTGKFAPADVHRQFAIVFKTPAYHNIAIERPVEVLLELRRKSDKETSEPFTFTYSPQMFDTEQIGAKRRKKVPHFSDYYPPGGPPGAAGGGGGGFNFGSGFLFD

In order of rising binding signal:
1. CCGATTAACATCACGGAAAGCCCTGATGTTAATCGGGTCTTGATTCGCTTGACGCTGCTG  1.02 z-score
2. CCGATTAACATCAGGGAAGCCCATGATGTTAATCGGGTCTTGATTCGCTTGACGCTGCTG  1.18 z-score
3. CCGATTAACATCAAAAAAAGTCCTGATGTTAATCGGGTCTTGATTCGCTTGACGCTGCTG  1.18 z-score
4. CCGATTAACATCAGGTATTTTTATGATGTTAATCGGGTCTTGATTCGCTTGACGCTGCTG  1.27 z-score
5. CCGATTAACATCAGGAATTCACCTGATGTTAATCGGGTCTTGATTCGCTTGACGCTGCTG  1.52 z-score
6. CCGATTAACATCAATGGGATTCCTGATGTTAATCGGGTCTTGATTCGCTTGACGCTGCTG  1.54 z-score
7. CCGATTAACATCACGGTATTTCCTGATGTTAATCGGGTCTTGATTCGCTTGACGCTGCTG  1.56 z-score
8. CCGATTAACATCAATGGGAAAATTGATGTTAATCGGGTCTTGATTCGCTTGACGCTGCTG  1.56 z-score
9. CCGATTAACATCAGATTTCCCACTGATGTTAATCGGGTCTTGATTCGCTTGACGCTGCTG  1.83 z-score
10. CCGATTAACATCAGGAATAACCCTGATGTTAATCGGGTCTTGATTCGCTTGACGCTGCTG  1.87 z-score
11. CCGATTAACATCATAATTCCCAATGATGTTAATCGGGTCTTGATTCGCTTGACGCTGCTG  1.92 z-score
12. CCGATTAACATCAGGAAATGCCCTGATGTTAATCGGGTCTTGATTCGCTTGACGCTGCTG  1.98 z-score
13. CCGATTAACATCAGGACAATCCCTGATGTTAATCGGGTCTTGATTCGCTTGACGCTGCTG  2.22 z-score
14. CCGATTAACATCAGGGGTTTAACTGATGTTAATCGGGTCTTGATTCGCTTGACGCTGCTG  2.44 z-score
15. CCGATTAACATCAGGTACTTCCATGATGTTAATCGGGTCTTGATTCGCTTGACGCTGCTG  2.51 z-score
16. CCGATTAACATCACGGACTTCCCTGATGTTAATCGGGTCTTGATTCGCTTGACGCTGCTG  2.56 z-score
17. CCGATTAACATCAGGAAAACCCATGATGTTAATCGGGTCTTGATTCGCTTGACGCTGCTG  2.63 z-score
18. CCGATTAACATCAAGGAAAACCCTGATGTTAATCGGGTCTTGATTCGCTTGACGCTGCTG  2.67 z-score
19. CCGATTAACATCAGGGAAAATGATGATGTTAATCGGGTCTTGATTCGCTTGACGCTGCTG  2.8 z-score
20. CCGATTAACATCAGGAGTACCCCTGATGTTAATCGGGTCTTGATTCGCTTGACGCTGCTG  3.01 z-score
21. CCGATTAACATCAGGAACGCCCCTGATGTTAATCGGGTCTTGATTCGCTTGACGCTGCTG  3.09 z-score
22. CCGATTAACATCAGGCGAGTCCCTGATGTTAATCGGGTCTTGATTCGCTTGACGCTGCTG  3.13 z-score
23. CCGATTAACATCAAGCAATTCCCTGATGTTAATCGGGTCTTGATTCGCTTGACGCTGCTG  3.2 z-score
24. CCGATTAACATCACTAATTTCCCTGATGTTAATCGGGTCTTGATTCGCTTGACGCTGCTG  3.79 z-score
25. CCGATTAACATCAGGGATCACCCTGATGTTAATCGGGTCTTGATTCGCTTGACGCTGCTG  3.86 z-score
26. CCGATTAACATCAAATATACCCCTGATGTTAATCGGGTCTTGATTCGCTTGACGCTGCTG  4.01 z-score
27. CCGATTAACATCAGGGACCGCCCTGATGTTAATCGGGTCTTGATTCGCTTGACGCTGCTG  4.16 z-score
28. CCGATTAACATCAAGAGTTTCCCTGATGTTAATCGGGTCTTGATTCGCTTGACGCTGCTG  4.29 z-score
29. CCGATTAACATCACGGGAAACCCTGATGTTAATCGGGTCTTGATTCGCTTGACGCTGCTG  4.31 z-score
30. CCGATTAACATCAGGAAAAACCCTGATGTTAATCGGGTCTTGATTCGCTTGACGCTGCTG  4.35 z-score
31. CCGATTAACATCAGGGGAAGGGATGATGTTAATCGGGTCTTGATTCGCTTGACGCTGCTG  4.77 z-score
32. CCGATTAACATCAGGAAGTCCCATGATGTTAATCGGGTCTTGATTCGCTTGACGCTGCTG  4.82 z-score
33. CCGATTAACATCAGGGGACAACCTGATGTTAATCGGGTCTTGATTCGCTTGACGCTGCTG  4.96 z-score
34. CCGATTAACATCAACTCCCCCCATGATGTTAATCGGGTCTTGATTCGCTTGACGCTGCTG  5.39 z-score
35. CCGATTAACATCAGAGAAGTCCCTGATGTTAATCGGGTCTTGATTCGCTTGACGCTGCTG  5.7 z-score
36. CCGATTAACATCACGGGACTTCCTGATGTTAATCGGGTCTTGATTCGCTTGACGCTGCTG  5.89 z-score
37. CCGATTAACATCAGGGGGTAACCTGATGTTAATCGGGTCTTGATTCGCTTGACGCTGCTG  6.07 z-score
38. CCGATTAACATCAGGGGGTTACATGATGTTAATCGGGTCTTGATTCGCTTGACGCTGCTG  6.46 z-score
39. CCGATTAACATCAAACCCCCCCCTGATGTTAATCGGGTCTTGATTCGCTTGACGCTGCTG  7.29 z-score

These sequences were tested against T2, GST-Nv-NF-kB (Cys allele) (Nematostella vectensis, UniProt E5G601 2-411) in the same assay as above. Conditions: dsDNA, one strand shown.
T2 sequence: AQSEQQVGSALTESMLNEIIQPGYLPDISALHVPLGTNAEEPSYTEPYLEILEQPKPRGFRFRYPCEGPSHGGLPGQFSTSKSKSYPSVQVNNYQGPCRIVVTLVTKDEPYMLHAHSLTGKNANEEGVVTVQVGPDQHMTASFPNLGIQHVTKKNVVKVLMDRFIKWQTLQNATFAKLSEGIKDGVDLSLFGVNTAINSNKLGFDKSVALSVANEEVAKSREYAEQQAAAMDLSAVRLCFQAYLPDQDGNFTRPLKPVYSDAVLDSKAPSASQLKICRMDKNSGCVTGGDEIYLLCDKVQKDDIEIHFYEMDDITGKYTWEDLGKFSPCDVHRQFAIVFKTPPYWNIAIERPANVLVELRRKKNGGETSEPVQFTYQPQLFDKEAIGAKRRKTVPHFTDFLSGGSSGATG

In order of rising binding signal:
1. CCGATTAACATCACGGAAAGCCCTGATGTTAATCGGGTCTTGATTCGCTTGACGCTGCTG  1 z-score
2. CCGATTAACATCAATGGGATTCCTGATGTTAATCGGGTCTTGATTCGCTTGACGCTGCTG  1.13 z-score
3. CCGATTAACATCAGGGAAGCCCATGATGTTAATCGGGTCTTGATTCGCTTGACGCTGCTG  1.19 z-score
4. CCGATTAACATCACGGTATTTCCTGATGTTAATCGGGTCTTGATTCGCTTGACGCTGCTG  1.37 z-score
5. CCGATTAACATCAAAAAAAGTCCTGATGTTAATCGGGTCTTGATTCGCTTGACGCTGCTG  1.72 z-score
6. CCGATTAACATCAGGTATTTTTATGATGTTAATCGGGTCTTGATTCGCTTGACGCTGCTG  2.01 z-score
7. CCGATTAACATCAGGAAAACCCATGATGTTAATCGGGTCTTGATTCGCTTGACGCTGCTG  2.25 z-score
8. CCGATTAACATCAGGGGTTTAACTGATGTTAATCGGGTCTTGATTCGCTTGACGCTGCTG  2.32 z-score
9. CCGATTAACATCAAGGAAAACCCTGATGTTAATCGGGTCTTGATTCGCTTGACGCTGCTG  2.33 z-score
10. CCGATTAACATCAGGAGTACCCCTGATGTTAATCGGGTCTTGATTCGCTTGACGCTGCTG  2.42 z-score
11. CCGATTAACATCAGGTACTTCCATGATGTTAATCGGGTCTTGATTCGCTTGACGCTGCTG  2.6 z-score
12. CCGATTAACATCAGGAATAACCCTGATGTTAATCGGGTCTTGATTCGCTTGACGCTGCTG  2.62 z-score
13. CCGATTAACATCACGGACTTCCCTGATGTTAATCGGGTCTTGATTCGCTTGACGCTGCTG  2.62 z-score
14. CCGATTAACATCAGGACAATCCCTGATGTTAATCGGGTCTTGATTCGCTTGACGCTGCTG  2.68 z-score
15. CCGATTAACATCAGGGATCACCCTGATGTTAATCGGGTCTTGATTCGCTTGACGCTGCTG  2.9 z-score
16. CCGATTAACATCAGGAAATGCCCTGATGTTAATCGGGTCTTGATTCGCTTGACGCTGCTG  3.05 z-score
17. CCGATTAACATCAGGAATTCACCTGATGTTAATCGGGTCTTGATTCGCTTGACGCTGCTG  3.06 z-score
18. CCGATTAACATCAGGCGAGTCCCTGATGTTAATCGGGTCTTGATTCGCTTGACGCTGCTG  3.12 z-score
19. CCGATTAACATCAGGAACGCCCCTGATGTTAATCGGGTCTTGATTCGCTTGACGCTGCTG  3.22 z-score
20. CCGATTAACATCAAATATACCCCTGATGTTAATCGGGTCTTGATTCGCTTGACGCTGCTG  3.4 z-score
21. CCGATTAACATCAGGGGGTAACCTGATGTTAATCGGGTCTTGATTCGCTTGACGCTGCTG  3.41 z-score
22. CCGATTAACATCATAATTCCCAATGATGTTAATCGGGTCTTGATTCGCTTGACGCTGCTG  3.54 z-score
23. CCGATTAACATCAGGGACCGCCCTGATGTTAATCGGGTCTTGATTCGCTTGACGCTGCTG  3.55 z-score
24. CCGATTAACATCAGATTTCCCACTGATGTTAATCGGGTCTTGATTCGCTTGACGCTGCTG  3.74 z-score
25. CCGATTAACATCAACTCCCCCCATGATGTTAATCGGGTCTTGATTCGCTTGACGCTGCTG  4.1 z-score
26. CCGATTAACATCACGGGAAACCCTGATGTTAATCGGGTCTTGATTCGCTTGACGCTGCTG  4.16 z-score
27. CCGATTAACATCAGGGGGTTACATGATGTTAATCGGGTCTTGATTCGCTTGACGCTGCTG  4.25 z-score
28. CCGATTAACATCAGGGAAAATGATGATGTTAATCGGGTCTTGATTCGCTTGACGCTGCTG  4.26 z-score
29. CCGATTAACATCAAGCAATTCCCTGATGTTAATCGGGTCTTGATTCGCTTGACGCTGCTG  4.28 z-score
30. CCGATTAACATCAATGGGAAAATTGATGTTAATCGGGTCTTGATTCGCTTGACGCTGCTG  4.28 z-score
31. CCGATTAACATCACTAATTTCCCTGATGTTAATCGGGTCTTGATTCGCTTGACGCTGCTG  4.55 z-score
32. CCGATTAACATCAGGGGACAACCTGATGTTAATCGGGTCTTGATTCGCTTGACGCTGCTG  4.76 z-score
33. CCGATTAACATCAGGGGAAGGGATGATGTTAATCGGGTCTTGATTCGCTTGACGCTGCTG  4.77 z-score
34. CCGATTAACATCAAACCCCCCCCTGATGTTAATCGGGTCTTGATTCGCTTGACGCTGCTG  5.16 z-score
35. CCGATTAACATCAGGAAGTCCCATGATGTTAATCGGGTCTTGATTCGCTTGACGCTGCTG  5.32 z-score
36. CCGATTAACATCAAGAGTTTCCCTGATGTTAATCGGGTCTTGATTCGCTTGACGCTGCTG  5.34 z-score
37. CCGATTAACATCAGGAAAAACCCTGATGTTAATCGGGTCTTGATTCGCTTGACGCTGCTG  5.86 z-score
38. CCGATTAACATCACGGGACTTCCTGATGTTAATCGGGTCTTGATTCGCTTGACGCTGCTG  6.03 z-score
39. CCGATTAACATCAGAGAAGTCCCTGATGTTAATCGGGTCTTGATTCGCTTGACGCTGCTG  6.22 z-score

Source: article PMC5700166
